Compounds with a hit are over-represented: about 4.7% of the library has one in this group of screens.
PfHsp90 set2 = inhibits growth of yeast expressing Plasmodium falciparum Hsp90 | S. cerevisiae expressing PfHsp90, BacTiter-Glo ATP, 48 h; yeast lacking PDR1 and PDR3 efflux regulators | inhibition, % at 9.4 µM | 0.32% of 310,000 active | AID 504621;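 active = every replicate shows inhibition above about 80%, whatever the replicate mean, limit read from the data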;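 note: 0% = DMSO neutral controls and 100% = 20 µM radicicol positive controls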
EBI2 block = antagonists of human EBI2 receptor; P32249; 0.81% of 360,000 active; inhibition, % at 5 µM; EBI2 beta-arrestin recruitment, luminescence, 7a,25-OHC stimulated; in the data active = inhibition above about 38%;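 note: enzyme fragment complementation signal reports receptor beta-arrestin coupling in cells; 0% = agonist plus DMSO wells and 100% = wells without agonist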
Target sequence (P32249 whole entry, looked up, the tested form may be a part): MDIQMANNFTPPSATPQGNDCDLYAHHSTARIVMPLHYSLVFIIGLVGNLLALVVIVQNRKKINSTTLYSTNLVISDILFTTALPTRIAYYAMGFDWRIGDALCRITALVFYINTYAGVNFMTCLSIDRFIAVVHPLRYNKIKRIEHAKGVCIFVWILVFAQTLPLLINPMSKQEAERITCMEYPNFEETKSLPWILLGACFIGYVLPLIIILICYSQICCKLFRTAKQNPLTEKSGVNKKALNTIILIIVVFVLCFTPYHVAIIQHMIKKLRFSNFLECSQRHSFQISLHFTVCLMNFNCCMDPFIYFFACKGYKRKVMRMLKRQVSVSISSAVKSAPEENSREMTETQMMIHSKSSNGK
tim10-1 inh = inhibits growth of tim10-1 mutant yeast. inhibition, % at 20 µM. 2.2% of 330,000 active. AID 463190. S. cerevisiae tim10-1 ts strain growth, BacTiter-Glo, 24 h;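 active = inhibition of at least 40%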;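 note: mutant grown at 25 °C; 0% = DMSO wells with yeast and 100% = wells holding no yeast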
tim23-1 inh = growth inhibitors of tim23-1 mutant yeast; S. cerevisiae tim23-1 growth, BacTiter-Glo luminescence, 24 h; 1.3% of 330,000 active; AID 463212; inhibition, % at 20 µM;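 active = growth inhibition of the mutant yeast at or above 50%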;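 note: temperature-sensitive mutant grown at 25 °C; plate controls were DMSO-treated mutant yeast for no effect and medium wells lacking yeast for full effect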
TIM10 inh = growth inhibitors of TIM10 yeast strain | inhibition, % at 10 µM | AID 463195 | 1.4% of 330,000 active | S. cerevisiae TIM10 strain growth, BacTiter-Glo luminescence, 24 h;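 active = inhibition of 40% or more at the single tested concentration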;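 note: wild-type TIM10 isogenic control strain grown at permissive 25 °C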
SKKanGAS inh = inhibitors of SKKanGAS S. pyogenes growth in kanamycin (SK-promoter or general growth effect) | BacTiter-Glo, 6 h | inhibition, % at 7.5 µM | 1.3% of 300,000 active | AID 1662;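 active = mean replicate score, as percent of positive control median, at least 50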;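 note: strain carries kanamycin resistance gene driven by streptokinase promoter and grows in 40 µg/ml kanamycin; loss of luminescence reflects streptokinase promoter inhibition or plain growth inhibition; 0% = median of DMSO wells and 100% = positive control at its reference dose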
tim23-1 conf = confirmation of tim23-1 mutant yeast growth inhibitors. shares compounds with tim23-1 inh. S. cerevisiae tim23-1 growth, BacTiter-Glo luminescence, 24 h. inhibition, % at 20 µM. 83% of 4,400 active. AID 463218;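 active = inhibition above about 39% in either of two replicate wells at 20 µM, limit read from the data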;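 note: temperature-sensitive tim23-1 mutant grown at 25 °C; 0% = DMSO wells with yeast and 100% = medium wells without yeast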
* = called active by the depositor; x = no result shown.

SMILES | PfHsp90 set2 | EBI2 block | tim10-1 inh | tim23-1 inh | TIM10 inh | SKKanGAS inh | tim23-1 conf
CCCCCCSC1=C(C#N)C(c2ccccc2)CC(=O)N1 (stereo not drawn) | 15 | 7 | 28 | 51* | 29 | -3 | 46*
CCc1nc(N2CCN(C(=O)CCl)CC2)c2c3c(sc2n1)CC(C)CC3 (stereo not drawn) | 1 | -10 | 15 | 55* | 38 | 13 | 39
CCOc1ccc2nc(SC3CC(=O)N(c4ccccc4)C3=O)sc2c1 (stereo not drawn) | -2 | 16 | 11 | 10 | 12 | 6 | x
Nc1nc(-c2ccc(NC(=O)c3ccco3)cc2)cs1 | 33 | 3 | 35 | 56* | 39 | 16 | 70*
O=C1CCCC2=C1C1(CCCC1)N=C(Nc1nc3ccccc3o1)N2 | x | 23 | x | x | x | x | x
c1ccc(CCN(Cc2ccccc2)Cc2nc(C3CC3)no2)cc1 | 9 | 17 | 19 | -6 | -2 | 16 | x
O=C(CCCN1C(=O)/C(=C\c2ccccc2)SC1=S)Nc1cccc(C(=O)O)c1 | -49 | -5 | 7 | 10 | 1 | 12 | x
CN1c2ccsc2/C(=N/Nc2ccc(F)cc2)CS1(=O)=O | -57 | -8 | 36 | 53* | 30 | x | -29
Cc1nn(Cc2c(Cl)cccc2Cl)c(C)c1NC(=O)c1sc2ccccc2c1Cl | -34 | 10 | 15 | -14 | 6 | -3 | x
CCc1nnc(NC(=O)CN2CCN(c3nc(-c4ccccc4)cs3)CC2)s1 | 3 | 9 | 37 | 50* | 31 | 0 | 41*
CC(C)NC(=O)C1(C)CCCCN1Cc1ccc(OCc2ccccc2)cc1 (stereo not drawn) | x | 22 | x | x | x | x | x
Cc1ccccc1CSc1nsc(N)n1 | x | 3 | 35 | 52* | 11 | -1 | 50*
Oc1ccccc1/C=N/NC(=S)NC1CC2CCC1C2 (stereo not drawn) | -50 | 29 | 28 | 66* | 5 | 70* | 37
COc1ccc(C(=O)CSC(=S)N2CCCCC2)cc1 | x | -4 | x | x | x | x | x
COc1ccc(/C=C2\SC(=Nc3ccccc3OC)NC2=O)cc1 | -61 | 1 | 34 | 53* | 38 | 29 | 60*
O=C(NCCO)c1ccc(Oc2ccc(C(F)(F)F)cc2[N+](=O)[O-])cc1 | -8 | -17 | 0 | 5 | 0 | -1 | x
Cc1ccc(N2CC(C(=O)N3CCC(C(=O)Nc4ccc(Br)cc4)CC3)CC2=O)cc1 (stereo not drawn) | 12 | 28 | 8 | 17 | 15 | 5 | x
COc1cccc(CNC(=O)c2cc3c(c(-c4cccc(-c5cccc(C#N)c5)c4)n2)[C@H](CCO)N(S(=O)C(C)(C)C)C3)c1 (stereo partly drawn) | x | 34 | x | x | x | x | x
Cc1ccc(N=N/C(=C\O)C(=O)c2ccncc2)cc1 | -37 | 11 | 13 | 71* | 6 | 1 | 64*
O=C(C#Cc1ccccc1)Nc1cccc(F)c1 | -37 | -44 | 7 | 54* | 39 | 4 | 52*
Clc1ccc(OCCn2cnc3ccccc32)c(Cl)c1 | -13 | 0 | 24 | 54* | 7 | -4 | 28
Cc1cc(OCC(=O)OCC(=O)NCC2CCCO2)ccc1Cl (stereo not drawn) | -5 | -7 | -7 | 0 | -1 | x | x
CCOc1cc(C2NC(=O)NC(c3ccccc3)=C2C(=O)c2ccccc2)c(Br)cc1OCC(=O)O (stereo not drawn) | 1 | 1 | 4 | 15 | 12 | 0 | x
O=C(Nc1nc(-c2cccs2)c(-c2ccccc2)s1)c1ccco1 | -26 | 8 | 26 | 55* | 36 | 52* | 62*
CC(C)(C)OC(=O)[C@H](Cc1ccccc1)NC(=O)c1ncn2c1c(=O)[nH]c1ccc(Br)cc12 | x | 8 | x | x | x | x | x
C=CCc1cccc(/C=N/NC(=O)CNc2cccc3ccccc23)c1O | -31 | 6 | 27 | 57* | 19 | 8 | 73*
COc1ccc(CCNC(=O)CCC(=O)NC2CCCC(C)C2C)cc1OC (stereo not drawn) | -9 | 13 | 23 | 11 | -3 | -3 | x
Cc1ccc(N=CC2=C(O)CC(c3ccccc3Cl)CC2=O)cc1 (stereo not drawn) | x | -5 | 33 | 21 | 24 | 2 | x
COc1ccc(CNC(=O)c2cn(Cc3ccccc3OC)c(=O)s2)cc1 | x | 1 | x | x | x | x | x
